# Sampled rows, rich in hits. Any-hit rate of the full collection: about 12%.
# L3MBTL1 block = blocks human L3MBTL1; Q9Y468; AlphaScreen L3MBTL1–H3K9me1 peptide binding; Potency, µM (series often up to 57.1 µM), for inactives: top-dose activity, negative = inhibition, most hits filed as inhibitors; 0.66% of 230,000 active; AID 485360; also: % is scaled to controls: 0 for no effect and ±100 for the full control effect; nearly all actives have a fitted effect of over 60% in size
# Target sequence (Q9Y468 whole entry, looked up): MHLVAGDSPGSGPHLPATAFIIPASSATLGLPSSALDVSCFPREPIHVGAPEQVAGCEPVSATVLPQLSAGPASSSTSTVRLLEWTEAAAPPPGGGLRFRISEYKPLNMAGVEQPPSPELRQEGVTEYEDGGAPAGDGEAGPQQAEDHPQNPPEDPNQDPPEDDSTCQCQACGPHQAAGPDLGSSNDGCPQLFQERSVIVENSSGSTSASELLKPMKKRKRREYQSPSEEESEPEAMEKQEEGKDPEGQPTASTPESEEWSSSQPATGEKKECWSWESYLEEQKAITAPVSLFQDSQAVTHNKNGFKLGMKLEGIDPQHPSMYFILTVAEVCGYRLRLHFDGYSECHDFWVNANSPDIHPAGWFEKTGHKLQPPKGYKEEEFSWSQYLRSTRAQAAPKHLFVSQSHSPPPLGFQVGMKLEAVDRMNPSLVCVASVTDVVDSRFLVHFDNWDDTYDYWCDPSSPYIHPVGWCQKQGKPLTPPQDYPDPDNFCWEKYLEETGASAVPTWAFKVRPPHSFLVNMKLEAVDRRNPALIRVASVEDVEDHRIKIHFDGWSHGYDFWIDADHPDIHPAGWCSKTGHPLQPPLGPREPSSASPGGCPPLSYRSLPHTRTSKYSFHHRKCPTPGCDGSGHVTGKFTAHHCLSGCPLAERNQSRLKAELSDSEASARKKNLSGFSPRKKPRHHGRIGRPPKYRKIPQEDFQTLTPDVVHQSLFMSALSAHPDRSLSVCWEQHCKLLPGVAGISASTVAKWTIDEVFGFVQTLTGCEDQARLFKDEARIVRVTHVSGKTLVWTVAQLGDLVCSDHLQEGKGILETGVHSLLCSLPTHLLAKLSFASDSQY
#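 AlphaScreen assay: L3MBTL1 (50 nM final) was preincubated 30 min at room temperature with biotinylated H3(1-15)K9me1 peptide (75 nM final), then 30 min with library compounds; streptavidin donor and nickel chelate acceptor beads (10 ug/mL final) added, 30 min dark.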
# Sfp inh = blocks B. subtilis Sfp PPTase activity; AID 1490; Biochemical Sfp PPTase activity, qHTS; Potency, µM, without a hit: largest response in the series, negative = inhibition, usual class: inhibitors; 3.5% of 310,000 active;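 also: the enzyme is Sfp with the accession as filed and its product quenches rhodamine fluorescence; 0% = enzyme reaction without inhibitor and -100% = no enzyme wells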
#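 Fluorescence-quenching assay with 15 nM Sfp, 5 uM rhodamine-CoA and 12.5 uM BHQ-2-labelled ybbR peptide in pH 7.6 Hepes/MgCl2 buffer. Enzyme was pre-incubated with compound for 15 min at room temperature. Rate was taken from the 30-min fluorescence change (525/598 nm).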
# HP1b binding inh = HP1-beta chromodomain-methylated histone interaction inhibition. P83916. Potency, µM (doses to about 114 µM), without a hit: at the top dose activity change, negative = inhibition, most hits filed as inhibitors. 0.56% of 390,000 active. AlphaScreen HP1-beta / biotin-H3K9me3 peptide binding; also: nearly all actives have a fitted effect of over 70% in size
#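 AlphaScreen: HP1-beta (50 nM) preformed 30 min with biotin-H3(1-18)K9me3 peptide (50 nM) in PBS pH 7.4, 0.01% Tween-20. Compound added for 30 min at RT, then streptavidin donor/nickel chelate acceptor beads (10 ug/mL) for 30 min.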
# JMJD2A Tudor inh = inhibitors of human JMJD2A Tudor domain. AlphaScreen JMJD2A-Tudor / H3K4me3 peptide binding. Potency, µM (doses to about 114 µM), without a hit: top-dose activity change, negative = inhibition, most hits filed as inhibitors. 4.4% of 390,000 active. AID 504339; also: % is scaled to controls: 0 for no effect and ±100 for the full control effect; nearly all actives have a fitted effect of over 50% in size
# BAZ2B block = blocks human BAZ2B | 4.4% of 360,000 active | AlphaScreen BAZ2B-H3K14Ac peptide displacement | AID 504333 | Potency, µM (series often up to 114 µM), for the others: at the top dose activity change, negative = inhibition, actives largely listed as inhibitors; also: % is scaled to controls: 0 for no effect and ±100 for the full control effect; nearly all actives have a fitted effect of over 60% in size
#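 Protein-peptide AlphaScreen: BAZ2B 50 nM, b-H3K14Ac 50 nM, 1x PBS pH 7.4 + 0.01% Tween-20. Preincubation 30 min RT; cpd 30 min RT (top 110 uM); beads 20 min RT, light-protected.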
# G9a inh = inhibitors of human histone lysine methyltransferase G9a | 8.8% of 350,000 active | G9a H3K9 monomethylation, AlphaScreen, 2 h | Potency, µM (top dose mostly 102 µM), inactives show top-dose activity, negative = inhibition, most hits filed as inhibitors; also: % is scaled to controls: 0 for no effect and ±100 for the full control effect; nearly all actives have a fitted effect of over 75% in size
#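 Enzyme 20 nM + cpd, 15 min RT; add b-H3K9 pep 500 nM / SAM 20 uM; 2 h RT; anti-H3K9me1 Ab 0.5 ug/mL + SA donor / anti-rabbit acceptor beads 20 ug/mL each, 10 min; AlphaScreen read.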
# * marks the source's active call; other numbers are inactive results; ? = inconclusive; / = no result given; [ ] = dose if it differs, or a comment. Calls follow the shape of the dose curve; as a rule, active = well fitted curve in the direction sought with a large enough effect; inconclusive = small, poorly fitted or top-dose-only effect, or another doubt; inactive = no such curve, though single readings can be large; an effect the other way counts as inactive or inconclusive. Potency is read from the fitted curve at half-maximal effect.
SMILES,L3MBTL1 block,Sfp inh,HP1b binding inh,JMJD2A Tudor inh,BAZ2B block,G9a inh
O=C(CN1CCOCC1)N/N=C/c1c(O)ccc2ccccc12,-11%,8%,52%,-12%,45µM*,-13%
Cc1ccc2c(c1)c1c(c(=O)n(-c3cccc(Cl)c3)c(=O)n1C)n2C,/,/,-1%,-8%,-4%,2%[59 µM]
CCCSC1=N/C(=C\c2ccc([N+](=O)[O-])o2)C(=O)S1,?,40µM*,35µM*,11µM*,13µM*,?
CCOc1ccc(-c2nnc(SCC(=O)NC3CCCC3)nc2-c2ccc(OCC)c(OC)c2)cc1OC,/,/,9%,-17%,-10%,?
CC1CCCN(C/C=C/c2ccccc2[N+](=O)[O-])C1 (centres undefined),5%,8%,11%,-20%,3%,-44%
C=C(C)COc1ccc2c(CC)cc(=O)oc2c1,35%,56µM*,36%,20µM*,71%,145%
c1ccc(-c2ccccc2OCCCN2CCCCCC2)cc1,-6%,-18%,?,20µM*,56µM*,3.5µM*
O=C(O)Cc1csc(-c2cccc(F)c2)n1,/,-19%,29%,-14%,-5%,22%
O=c1c2sccc2n(Cc2cc(=O)n3cc(Cl)ccc3n2)c(=O)n1-c1ccccc1,/,/,36%,0%,1%,3%[59 µM]
COc1cc(/C=N/N(C)c2ccccc2)cc(Cl)c1O,/,?,22µM*,25µM*,45µM*,?
COc1ccccc1-c1ccc2ncnc(N3CCNCC3)c2c1,/,16%,/,/,/,-36%[0.501 µM]
O=C1OC(c2ccc(Cl)cc2)/C(=C(/O)c2ccccc2)C1=O (centres undefined),6%,-3%,-2%,32µM*,?,/
Cc1cccc(CN2CC34CCC(CC3S2(=O)=O)O4)c1 (centres undefined),/,-20%,9%,-11%,/,/
O=S(=O)(NCC(c1ccco1)S(=O)(=O)c1ccccc1)c1cc(F)ccc1F (centres undefined),/,/,63%,-1%,3%,-1%[59 µM]
COCCn1c(N)c(C(=S)NC(=O)c2cccs2)c(=O)[nH]c1=O,-8%,25µM*,-7%,-19%,-14%,?
CCOc1ccc(CCNC(=O)C2CC(C)=CCC2C(=O)O)cc1OCC (centres undefined),/,7%,?,25µM*,50µM*,22µM*
COc1ccc(Cl)cc1NC(=O)CN(C)C(=O)Cc1ccsc1,1%,/,40%,-10%,-4%,28µM*
Cc1ccc(Nc2nc(N)c([N+](=O)[O-])c(NCc3ccccc3)n2)cc1,-11%,6%,3%,-14%,-12%,4%
O=C(NCCCN1CCOCC1)C1CCN(S(=O)(=O)c2cccc(Cl)c2Cl)CC1,3%,/,10%,-7%,13%,15%[0.501 µM]
CCc1c(-c2ccccc2)nc2ccccc2c1C(=O)NCCc1ccccc1,/,/,2%,-16%,5%,-2%[59 µM]
O=[N+]([O-])c1ccc(N/N=C2\CC3CC=CC23)c([N+](=O)[O-])c1 (centres undefined),?,?,14µM*,14µM*,3.2µM*,14µM*
O=C(Nc1ccc(F)cc1)c1ccc2c(c1)S(=O)(=O)N=C1CCCCCN12,-3%,/,39%,4%,8%,4%[12.7 µM]
CC(=O)N1CCN(c2ccccc2NC(=O)c2ccc(-c3cccc([N+](=O)[O-])c3)o2)CC1,-10%[11.4 µM],-6%,25%,-20%,-29%,?
Cc1c(Cl)cnc(NC(=O)COC(=O)/C=C/c2ccco2)c1Cl,?,/,-4%,?,50µM*,45µM*
COC(=O)c1ccc(NN=Nc2ccc(C)cc2)cc1,-1%,-17%,79µM*,32µM*,?,7.9µM*
SMILES,L3MBTL1 block,Sfp inh,HP1b binding inh,JMJD2A Tudor inh,BAZ2B block,G9a inh
Cc1nc(C)c(-c2csc(Nc3ccc(S(N)(=O)=O)cc3)n2)s1,-3%,-10%,35%,-15%,-16%,?
COc1ccc(S(=O)(=O)N2CCN(Cc3ccc(OC)c(OC)c3)CC2)cc1,-1%,8%,55%,-8%,7%,/
Cc1ccc(/C=C2\SC(N3CCCC3)=NC2=O)cc1,-5%,14%,/,/,-2%,5%
NC(=O)[C@@H]1CCCNc2c(I)cc([N+](=O)[O-])cc2C(=O)N[C@@H](CCC(=O)O)C(=O)N[C@@H](CO)C(=O)N1,10%,10%,39%,-6%,-5%,35µM*
COc1ccc(C)cc1NC(=O)Cn1c(=O)nc(-c2ccccc2F)c2cc(Cl)ccc21,/,/,-4%,-15%,-16%,1%[59 µM]
Cc1ccc(N2CC(C(=O)Nc3nnc(SCC(=O)NCC4CCCO4)s3)CC2=O)cc1 (centres undefined),/,5%,43%,-19%,-11%,?
O=S(=O)(Nc1ccc(-c2ccc(N3CCCC3)nn2)cc1)c1ccc(Cl)cc1,/,/,28%[57 µM],-9%,2%,-3%[59 µM]
CN1CCC(=NNC(=O)C(=O)Nc2cccc(Br)c2)CC1,/,12%,5%,22µM*,-27%,-5%[59 µM]
Brc1cccc(OCCCN2CCCCCC2)c1,-5%,-22%,?,22µM*,50µM*,10µM*
COCCNC(=O)c1sc2ncccc2c1-n1c(C)ccc1C,/,/,13%[57 µM],-23%,-18%,1%[59 µM]
C#Cc1ccc2c(c1)C(=O)N(C)Cc1c(C(=O)OCCCOC(=O)c3ncn4c3CN(C)C(=O)c3cc(C#C)ccc3-4)ncn1-2,/,3%,/,/,/,/
CCOc1c(C)cc2[nH]c(CCC(=O)O)nc2c1C,7%,20%,29%,-6%,-3%,13µM*
O=C(Cc1ccc(Br)cc1)Nc1ccc(S(=O)(=O)N2CCCC2)cc1,/,11%,/,/,-2%,/
CCCOc1ccc(/C(O)=C2/C(=O)C(=O)N(CCCN3CCOCC3)C2c2ccncc2)cc1 (centres undefined),?,?,/,/,?,14µM*
CC(C)Nc1nc(NC(C)C)nc(C(N)=O)n1,/,8%,1%,-34%,50µM*,3%[12.7 µM]
CC(=O)N1CCCc2cc(S(=O)(=O)N3CCC(C(=O)Nc4ccc(C)cc4Cl)CC3)ccc21,/,/,9%[57 µM],-15%,-4%,2%[59 µM]
CCOC(=O)c1sc(Nc2ccc(OCC)cc2)nc1C,-9%,6%,42%,-5%,-39%,-2%
O=c1cc(CO)oc(C(Nc2ccccn2)c2ccccc2F)c1O (centres undefined),/,/,?,22µM*,/,/
c1ccc(-c2c(-c3ccccc3)n(Cc3ccco3)c3ncnc(NCCCn4ccnc4)c23)cc1,/,63µM*,?,45µM*,32µM*,?
COc1cccc(OC)c1C(=O)Nc1sc2c(c1C#N)CCC2,24%,40µM*,28%,-21%,55%,/

# Bioassay records (PubChem BioAssay)
